The target in test [1] is human Thyroid hormone Receptor beta (TRb), THRB (gene 7068) (UniProt P10828). The test is described as follows: ATG_hTRb_XSP1: Attagene TRANS-FACTORIAL Multi-Species (XSP1) HepG2 Assay for human Thyroid hormone Receptor beta (TRb) (AID 2283808). Put shortly: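 HepG2 cells transiently transfected with reporter units driving GAL4-UAS reporters for chimeric NR-Gal4 proteins; 24 h chemical exposure with 3 nM 6-alpha-fluorotestosterone present. Reporter mRNA quantified by RT-PCR and capillary electrophoresis, gain of signal versus DMSO.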

The nature of test [2]: ATG_XTT_Cytotoxicity_XSP1: Cytotoxicity Assessment in the Attagene TRANS-FACTORIAL Multi-Species (XSP1) HepG2 Assay (AID 2283810). Put shortly: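 XTT viability readout taken at 24 hours post-dosing in HepG2 liver cells co-treated with 3 nM 6-alpha-fluorotestosterone. Signal loss relative to DMSO controls reflects cytotoxicity.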
Test [3] in a line: ATG_M_06_XSP2: Attagene TRANS-FACTORIAL Multi-Species (XSP2) HepG2 Assay for M06 Transcription Factor (Internal Marker) (AID 2283811).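 Also: hits are increases in signal above the DMSO baseline.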 Put shortly: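 HepG2 cells transiently transfected with GAL4-UAS multiple reporter units, medium containing 3 nM 6-alpha-fluorotestosterone and 1.5 nM norgestrel; reporter mRNA measured 24 hours post-dosing by RT-PCR and capillary electrophoresis. Internal background marker, gain of signal vs DMSO.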

The target in test [4] is Estrogen receptor beta (Homo sapiens) (UniProt Q92731). The test is described as follows: ATG_hERb_XSP2: Attagene TRANS-FACTORIAL Multi-Species (XSP2) HepG2 Assay for human Estrogen Receptor (ERb) (AID 2283813).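 Also: actives raise reporter mRNA above DMSO so AC50 reflects agonist induction.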 Put shortly: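 HepG2 cells transiently transfected with GAL4-UAS reporter units and chimeric human ERb-Gal4, 24 h exposure. Reporter mRNA quantified by RT-PCR with FAM labelling, HpaI digestion and capillary electrophoresis; gain of signal versus DMSO.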

In test [5] the test system is turtle Androgen Receptor (AR), gene 101947425. Briefly: ATG_trAR_XSP2: Attagene TRANS-FACTORIAL Multi-Species (XSP2) HepG2 Assay for turtle Androgen Receptor (AR) (AID 2283815).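 As to AC50: reporter mRNA from a Gal4 chimera of turtle AR measured by RT-PCR; potency for gain of reporter signal meaning activation above DMSO baseline.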 Put shortly:
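HepG2 cells transiently transfected with GAL4-UAS reporter units for chimeric NR-Gal4 receptors; 24 h dosing in presence of 3 nM 6-alpha-fluorotestosterone and 1.5 nM norgestrel. Reporter mRNA by RT-PCR and capillary electrophoresis, gain of signal versus DMSO.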

The target of test [6] is zebrafish Estrogen Receptor (ER1), esr1 (gene 259252) (UniProt P57717). Briefly: ATG_zfER1_XSP2: Attagene TRANS-FACTORIAL Multi-Species (XSP2) HepG2 Assay for zebrafish Estrogen Receptor (ER1) (AID 2283816). Put shortly:
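HepG2 cells transiently transfected with a GAL4-UAS reporter and a chimeric zebrafish ER1-Gal4 construct, dosed 24 h. Reporter mRNA quantified by RT-PCR, labelling, HpaI digestion and capillary electrophoresis, relative to DMSO.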

In test [7] the target is chicken Estrogen Receptor (ERa), ESR1 (gene 396099) (UniProt P06212). Briefly: ATG_chERa_XSP2: Attagene TRANS-FACTORIAL Multi-Species (XSP2) HepG2 Assay for chicken Estrogen Receptor (ERa) (AID 2283817).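 Also: actives raise reporter signal above DMSO so AC50 reflects ER activation.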 Put shortly:
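Transiently transfected HepG2 cells expressing chimeric chicken ERa-GAL4 reporter units, dosed 24 h with 3 nM 6-alpha-fluorotestosterone and 1.5 nM norgestrel present. Reporter mRNA measured by RT-PCR and capillary electrophoresis; gain-of-signal fitted relative to DMSO.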

Test [8] has as its system zebrafish Estrogen Receptor (ER2a), gene 317734. The test is described as follows: ATG_zfER2a_XSP2: Attagene TRANS-FACTORIAL Multi-Species (XSP2) HepG2 Assay for zebrafish Estrogen Receptor (ER2a) (AID 2283818).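 Also: hits raise reporter mRNA so AC50 reflects activation of zebrafish ER2a.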 Put shortly:
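HepG2 cells transiently transfected with GAL4-UAS reporter units and chimeric zebrafish ER2a-Gal4, exposed 24 h; medium contains 3 nM 6-alpha-fluorotestosterone and 1.5 nM norgestrel. Reporter mRNA quantified by RT-PCR, HpaI digestion, capillary electrophoresis; gain versus DMSO.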

The target of test [9] is GAL4 Transcription Factor (Internal Marker), GAL4 (gene 855828) (UniProt P04386). Briefly: ATG_GAL4_XSP2: Attagene TRANS-FACTORIAL Multi-Species (XSP2) HepG2 Assay for GAL4 Transcription Factor (Internal Marker) (AID 2283814).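 Also: GAL4 reporter mRNA background control in MRTU transfected cells not a receptor target.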 Put shortly:
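HepG2 cells transiently transfected with GAL4-UAS reporter units, stimulated with 3 nM 6-alpha-fluorotestosterone plus 1.5 nM norgestrel, dosed 24 h. Reporter mRNA by RT-PCR/capillary electrophoresis; gain-of-signal fit versus DMSO, background control.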

In test [10] the target is zebrafish Thyroid Hormone Receptor beta (TRb), thrb (gene 30607) (UniProt Q9PVE4). Briefly: ATG_zfTRb_XSP1: Attagene TRANS-FACTORIAL Multi-Species (XSP1) HepG2 Assay for zebrafish Thyroid Hormone Receptor beta (TRb) (AID 2283809). Put shortly: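 HepG2 cells transiently transfected with multiplexed GAL4-UAS reporter units expressing chimeric zebrafish TRb–Gal4. Dosed 24 h with 3 nM 6-alpha-fluorotestosterone present; reporter mRNA measured by RT-PCR, HpaI digestion and capillary electrophoresis; gain of signal versus DMSO.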

“And” between values parts separate entries of the source, which are not always exact repeats. Identical values can stand only once. Results filed as inconclusive are left out. A structure can be active in one record and inactive in another. The source made the active and inactive calls. The calls were made as follows: active = hit-call score of the fitted dose curve at least 0.9, where 1 is the maximum; inconclusive = response in the unintended direction; inactive = score below 0.9.

GAL4 Transcription Factor (Internal Marker), GAL4 (gene 855828), sequence (P04386 whole entry, looked up, the tested form may be a part): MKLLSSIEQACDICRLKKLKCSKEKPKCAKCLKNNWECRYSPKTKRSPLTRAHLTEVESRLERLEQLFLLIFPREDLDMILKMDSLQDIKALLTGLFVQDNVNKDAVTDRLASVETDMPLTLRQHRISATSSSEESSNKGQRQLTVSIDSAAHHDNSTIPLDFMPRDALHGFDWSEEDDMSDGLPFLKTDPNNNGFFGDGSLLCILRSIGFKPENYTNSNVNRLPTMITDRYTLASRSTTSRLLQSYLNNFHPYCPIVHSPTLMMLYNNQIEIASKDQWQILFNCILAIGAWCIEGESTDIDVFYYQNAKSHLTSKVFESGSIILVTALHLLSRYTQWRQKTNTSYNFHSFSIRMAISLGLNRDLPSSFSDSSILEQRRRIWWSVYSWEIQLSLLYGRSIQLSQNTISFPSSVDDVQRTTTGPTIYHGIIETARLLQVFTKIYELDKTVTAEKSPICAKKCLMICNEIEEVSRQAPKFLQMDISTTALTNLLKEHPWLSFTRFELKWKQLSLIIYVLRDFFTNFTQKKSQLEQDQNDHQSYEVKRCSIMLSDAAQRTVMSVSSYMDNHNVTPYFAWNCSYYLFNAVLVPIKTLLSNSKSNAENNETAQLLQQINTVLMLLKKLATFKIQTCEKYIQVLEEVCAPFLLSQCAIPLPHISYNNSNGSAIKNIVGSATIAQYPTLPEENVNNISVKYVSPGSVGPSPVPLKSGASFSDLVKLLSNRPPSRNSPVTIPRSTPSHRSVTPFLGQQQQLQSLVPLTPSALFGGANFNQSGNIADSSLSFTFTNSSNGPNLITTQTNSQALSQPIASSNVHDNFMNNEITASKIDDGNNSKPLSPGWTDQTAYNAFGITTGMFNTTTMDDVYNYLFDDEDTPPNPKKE
Estrogen receptor beta (Homo sapiens), sequence (Q92731 whole entry, looked up, the tested form may be a part): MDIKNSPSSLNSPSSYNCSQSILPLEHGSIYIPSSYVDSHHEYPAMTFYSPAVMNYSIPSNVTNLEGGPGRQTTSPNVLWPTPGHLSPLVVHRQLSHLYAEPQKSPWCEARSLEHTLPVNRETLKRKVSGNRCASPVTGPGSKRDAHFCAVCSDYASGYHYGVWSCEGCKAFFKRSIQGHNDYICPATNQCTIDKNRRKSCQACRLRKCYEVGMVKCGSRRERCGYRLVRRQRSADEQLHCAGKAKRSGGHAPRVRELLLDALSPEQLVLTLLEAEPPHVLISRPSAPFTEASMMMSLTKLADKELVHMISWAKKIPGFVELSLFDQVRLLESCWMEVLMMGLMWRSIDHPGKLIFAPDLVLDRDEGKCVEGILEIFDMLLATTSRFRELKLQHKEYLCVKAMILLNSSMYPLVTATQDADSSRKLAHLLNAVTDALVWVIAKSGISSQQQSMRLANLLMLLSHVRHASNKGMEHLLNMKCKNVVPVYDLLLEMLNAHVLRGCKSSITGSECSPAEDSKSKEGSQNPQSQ
zebrafish Thyroid Hormone Receptor beta (TRb), thrb (gene 30607), sequence (Q9PVE4 whole entry, looked up, the tested form may be a part): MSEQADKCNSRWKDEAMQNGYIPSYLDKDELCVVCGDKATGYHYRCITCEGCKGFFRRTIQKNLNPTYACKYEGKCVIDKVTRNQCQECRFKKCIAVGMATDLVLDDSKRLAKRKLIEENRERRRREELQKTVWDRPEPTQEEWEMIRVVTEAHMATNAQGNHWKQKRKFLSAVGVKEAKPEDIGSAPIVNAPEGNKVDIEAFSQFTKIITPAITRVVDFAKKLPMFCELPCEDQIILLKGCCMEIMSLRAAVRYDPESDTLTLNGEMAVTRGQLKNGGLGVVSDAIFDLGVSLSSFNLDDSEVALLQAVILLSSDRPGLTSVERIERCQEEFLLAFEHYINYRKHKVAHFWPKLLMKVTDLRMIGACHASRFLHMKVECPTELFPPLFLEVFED
human Thyroid hormone Receptor beta (TRb), THRB (gene 7068), sequence (P10828 whole entry, looked up, the tested form may be a part): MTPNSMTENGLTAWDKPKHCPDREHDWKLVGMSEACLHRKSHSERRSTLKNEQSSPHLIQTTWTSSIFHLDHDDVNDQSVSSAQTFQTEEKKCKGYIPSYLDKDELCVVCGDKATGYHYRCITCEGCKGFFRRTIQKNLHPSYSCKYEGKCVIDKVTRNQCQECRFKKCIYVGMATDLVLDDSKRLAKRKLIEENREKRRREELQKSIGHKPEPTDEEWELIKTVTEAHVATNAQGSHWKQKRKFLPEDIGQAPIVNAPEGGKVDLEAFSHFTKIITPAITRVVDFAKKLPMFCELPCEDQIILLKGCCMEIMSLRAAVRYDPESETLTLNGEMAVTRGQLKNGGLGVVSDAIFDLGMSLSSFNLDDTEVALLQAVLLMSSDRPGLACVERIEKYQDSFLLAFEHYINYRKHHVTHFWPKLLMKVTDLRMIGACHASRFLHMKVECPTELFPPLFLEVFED
zebrafish Estrogen Receptor (ER1), esr1 (gene 259252), sequence (P57717 whole entry, looked up, the tested form may be a part): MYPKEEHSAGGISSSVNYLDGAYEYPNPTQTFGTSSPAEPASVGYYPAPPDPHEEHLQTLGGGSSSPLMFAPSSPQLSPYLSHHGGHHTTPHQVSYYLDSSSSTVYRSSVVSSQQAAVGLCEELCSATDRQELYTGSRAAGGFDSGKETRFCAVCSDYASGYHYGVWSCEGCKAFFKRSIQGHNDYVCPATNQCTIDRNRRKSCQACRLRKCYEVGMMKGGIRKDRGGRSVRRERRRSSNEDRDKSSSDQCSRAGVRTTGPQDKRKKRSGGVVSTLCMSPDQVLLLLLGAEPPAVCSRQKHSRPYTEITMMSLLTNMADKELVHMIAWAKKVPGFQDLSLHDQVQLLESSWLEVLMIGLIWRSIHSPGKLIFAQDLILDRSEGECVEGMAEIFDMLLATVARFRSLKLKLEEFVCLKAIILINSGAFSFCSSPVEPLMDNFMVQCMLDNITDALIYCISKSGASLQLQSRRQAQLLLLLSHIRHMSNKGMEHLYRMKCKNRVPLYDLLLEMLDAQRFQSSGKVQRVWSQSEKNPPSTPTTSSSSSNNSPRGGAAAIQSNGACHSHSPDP
chicken Estrogen Receptor (ERa), ESR1 (gene 396099), sequence (P06212 whole entry, looked up, the tested form may be a part): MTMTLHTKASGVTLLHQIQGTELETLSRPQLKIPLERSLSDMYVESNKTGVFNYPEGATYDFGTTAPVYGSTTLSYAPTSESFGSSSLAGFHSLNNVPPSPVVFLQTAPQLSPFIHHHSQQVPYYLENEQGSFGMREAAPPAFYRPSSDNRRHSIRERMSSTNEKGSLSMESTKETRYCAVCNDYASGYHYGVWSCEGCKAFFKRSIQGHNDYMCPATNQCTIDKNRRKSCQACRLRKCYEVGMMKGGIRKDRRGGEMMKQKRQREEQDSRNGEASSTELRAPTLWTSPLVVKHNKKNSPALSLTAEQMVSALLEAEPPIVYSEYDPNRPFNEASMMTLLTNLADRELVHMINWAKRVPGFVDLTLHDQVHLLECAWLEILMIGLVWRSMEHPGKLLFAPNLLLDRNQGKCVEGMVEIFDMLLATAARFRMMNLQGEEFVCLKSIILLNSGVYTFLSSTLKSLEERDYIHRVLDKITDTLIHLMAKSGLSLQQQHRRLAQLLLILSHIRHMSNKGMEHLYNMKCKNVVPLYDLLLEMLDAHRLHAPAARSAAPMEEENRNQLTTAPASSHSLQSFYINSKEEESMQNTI

By AC50 is commonly meant the midpoint of the concentration-response curve, whichever way the signal moves. For the compound `C[C@]12CCC(=O)C[C@@H]1CC[C@@H]1[C@@H]2CC[C@]2(C)[C@@H](O)CC[C@@H]12`, the call in [1], in [2], in test [3], in test [4], in test [6] and in test [7] was inactive. Further, the outcome in test [8] was inactive. The AC50 in [5] is 0.0339 µM (active).
As for `Oc1c(I)cc(I)cc1I`, the result in test [3], in test [4] and in [6] was inactive. Besides, the AC50 in test [7] is 2.58 µM (active).
For `Clc1ccc(C2(Cn3cncn3)CC(Br)CO2)c(Cl)c1` (centres undefined), the outcome in [3], in test [4], in test [9], in test [6], in test [7] and in test [8] was inactive. In addition, the AC50 in [7] is 3.47 µM (active); in test [8] it was 37.4 µM (active).
Regarding `C[C@]12CC[C@H](O)CC1=CC[C@@H]1[C@@H]2CC[C@]2(C)C(=O)CC[C@@H]12`, the result in [3] and in test [9] was inactive. The AC50 in test [4] was 1.14 µM (active) and 962 nM (active); in [6], 13.9 µM (active) and 7.49 µM (active); in test [7] it was 2.19 µM (active) and 1.14 µM (active); in [8], 2.39 µM (active) and 1.46 µM (active).
`C[C@H]1CCCC(=O)CCC/C=C/c2cc(O)cc(O)c2C(=O)O1`: the compound was called inactive in test [3], in test [4] and in [6]. For the same compound, the AC50 in test [4] is 2.99 nM (active); in test [6], 9.96 nM (active); in test [7] it was 6.03 nM (active) and 1.45 nM (active); in test [8], 24.6 nM (active) and 6.41 nM (active).
Regarding `Oc1ccc(-c2ccccc2)cc1`, the call in [3] was inactive. Also, the AC50 is 1.16 µM (active) and 1.68 µM (active) in test [4]; 4.42 µM (active) and 8.23 µM (active) in test [6]; 712 nM (active) and 200 nM (active) in test [7]; 2.6 µM (active) and 1.43 µM (active) in [8].
For the compound `COP(=O)(OC)O/C(=C\Cl)c1cc(Cl)c(Cl)cc1Cl`, the compound was classed as inactive in test [10], in test [3], in test [9] and in [8]. Besides, the AC50 in test [7] was 4.9 µM (active).
For `CC(C)C1CCC(Cc2ccc(Cl)cc2)C1(O)Cn1cncn1` (centres undefined), the outcome in test [3], in test [4], in test [9], in [6], in test [7] and in test [8] was inactive.
In the case of `CC(C)(C)CC(C)(C)c1ccc(O)cc1`, the call in test [10], in test [2], in [3], in test [4] and in [8] was inactive. Moreover, in [7], the AC50 is 4.49 µM (active).
Turning to `CC(C)(C)c1cc(O)ccc1O`, the compound was called inactive in test [10], in test [3], in [5] and in test [6]. In addition, the AC50 in test [7] was 24.6 µM (active); in test [8], 43.8 µM (active).
In the case of `CC(=O)C=C(C)C`, the call in test [3], in test [6], in test [7] and in [8] was inactive. Also, the half-maximal activity concentration (AC50) in test [8] is 46.7 µM (active).
Regarding `O=S(=O)(c1ccc(Cl)cc1)c1ccc(Cl)cc1`, the compound was called inactive in [3], in [4] and in test [8]. Also, the AC50 in test [4] is 8120 nM (active); in test [6], 26.6 µM (active) and 37.7 µM (active); in test [7] it was 35.3 µM (active) and 19.3 µM (active).
As to `O=C1C2(Cl)C3(Cl)C4(Cl)C(Cl)(Cl)C5(Cl)C3(Cl)C1(Cl)C5(Cl)C24Cl` (centres undefined), the outcome in test [1], in test [10], in test [3] and in test [6] was inactive. In test [7], the AC50 was 1.33 µM (active).
Regarding `CC12CC1(C)C(=O)N(c1cc(Cl)cc(Cl)c1)C2=O` (centres undefined), the compound was called inactive in test [10], in [2], in [3], in [4], in test [9] and in test [6]. In addition, the call in test [7] and in [8] was inactive. Moreover, in [7], the AC50 was 58.5 µM (active).
`CC1(C)CCC(Cc2ccc(Cl)cc2)C1(O)Cn1cncn1` (centres undefined): the compound was called inactive in test [1], in test [10], in test [2], in test [3], in [9] and in [6]. In addition, the compound was called inactive in test [8]. The concentration at half-maximal activity (AC50) in test [7] is 3.58 µM (active).

For the origin of these results see PubChem BioAssay (EPA / NIEHS).
